Consider 13 compounds from PubChem BioAssay (EPA / NIEHS).

A word on the AC50: it is the concentration at which the activity in the assay is half-maximal.

Inconclusive results are not listed. Activity calls are given as the source filed them. Rule for the calls: active = hit-call score of the fitted dose curve at least 0.9, where 1 is the maximum; inconclusive = response in the unintended direction; inactive = score below 0.9.

Sequence of human Esterase Plasma (ES), BCHE (gene 590) (P06276 whole entry, looked up): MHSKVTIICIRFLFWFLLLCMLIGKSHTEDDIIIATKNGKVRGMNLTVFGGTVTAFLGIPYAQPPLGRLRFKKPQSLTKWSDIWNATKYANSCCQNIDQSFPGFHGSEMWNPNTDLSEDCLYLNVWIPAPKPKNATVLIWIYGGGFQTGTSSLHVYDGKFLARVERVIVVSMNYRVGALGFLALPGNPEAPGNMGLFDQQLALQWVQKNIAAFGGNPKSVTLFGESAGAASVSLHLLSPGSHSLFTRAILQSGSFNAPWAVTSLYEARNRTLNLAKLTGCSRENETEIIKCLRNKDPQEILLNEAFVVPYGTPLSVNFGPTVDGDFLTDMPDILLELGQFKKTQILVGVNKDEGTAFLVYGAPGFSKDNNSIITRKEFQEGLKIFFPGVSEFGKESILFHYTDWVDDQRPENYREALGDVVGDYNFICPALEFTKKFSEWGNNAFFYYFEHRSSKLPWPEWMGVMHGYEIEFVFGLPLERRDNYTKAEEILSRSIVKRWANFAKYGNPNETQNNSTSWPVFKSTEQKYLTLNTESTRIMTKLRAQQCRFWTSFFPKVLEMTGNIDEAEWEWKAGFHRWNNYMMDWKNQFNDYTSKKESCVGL

In the test the target is human Esterase Plasma (ES), BCHE (gene 590) (UniProt P06276). Nature of the test: NVS_ENZ_hES: NovaScreen (NVS) Enzymatic Assay for human Esterase Plasma (ES) (AID 2283157). How it is done:
NVS_ENZ_hES is a biochemical, single-readout assay that uses extracted gene-proteins from Human plasma in a cell-free assay. Measurements were taken 0.25 hour after chemical dosing in a 96-well plate.NVS_ENZ_hES is one of one assay component(s) measured or calculated from the NVS_ENZ_hES assay. It is designed to make measurements of enzyme activity, a form of enzyme reporter, as detected with absorbance signals by Colorimetric technology.Data from the assay component NVS_ENZ_hES was analyzed into 1 assay endpoint. This assay endpoint, NVS_ENZ_hES, was analyzed in the positive analysis fitting direction relative to DMSO as the negative control and baseline of activity. Using a type of enzyme reporter, loss-of-signal activity can be used to understand changes in the enzymatic activity as they relate to the gene BCHE. Furthermore, this assay endpoint can be referred to as a primary readout, because this assay has produced multiple assay endpoints where this one serves a enzymatic activity function. To generalize the intended target to other relatable targets, this assay endpoint is annotated to the esterase intended target family, where the subfamily is pseudocholinesterase.
Binding assays used specific radioligands (tritiated, iodinated) with non-radioactive competitive displacement ligands in agonist or antagonist protocols (as indicated) and various reference compounds and inhibitors to titrate specific binding to receptors and transporters. Most enzyme assays (CYPs, kinases, phosphatases, proteases, HDACs) used recombinant protein and specific substrates (fluorescence mostly, some colorimetric and radioactive) and inhibitors, followed by a biochemical separation of substrate and product. All assays for the biochemical HTS were initially run in duplicate at a single concentration (10 uM for CYP450 assays and 25 uM for all others). Assay-chemical combinations meeting a pre-defined threshold (e.g., 30% inhibition and other criteria defined below) were then run in singleton concentration-response format with maximum concentration of 20 uM for CYPs and 50 uM for all others. Each assay was run with positive and negative controls, and concurrent controls on every plate. The follow-up (secondary) screen tested active chemical-pairs in concentration series, as well as a few additional assays not tested in the primary screen, some selected negative inactives, and several cases re-run in the concentration series for confirmatory purposes.
For the compound `Cc1cccc([N+](=O)[O-])c1C`, the outcome was inactive.
Take `Cc1ccc(C(C)C)c(O)c1`: the result was inactive.
For `Nc1ccccc1N`, the AC50 is 17.6 µM (active).
As to `Nc1nc(N)c2nc(CNc3ccc(C(=O)N[C@@H](CCC(=O)O)C(=O)O)cc3)cnc2n1`, the compound was called inactive.
On the same count and under the same terms, then `Cc1cc(=O)[nH]c(=S)[nH]1`, with “inactive”.
Still for that read-out and setting: with `NCC1(Cc2noc(=O)[nH]2)CCCCC1` the entry was “inactive”; with `FC(F)(F)C(F)(F)C(F)(F)C(F)(F)C(F)(F)C(F)(F)CCI`, “inactive”.
On the same count and under the same terms, with `CCCCC(CC)COC(=O)CC(C(=O)OCC(CC)CCCC)S(=O)(=O)O` (stereo not drawn) the entry was “inactive”; with `CCOC(=O)C(C)(C)Oc1ccc(Cl)cc1`, “inactive”; with `COCCOC[C@H](CC1(C(=O)NC2CCC(C(=O)O)CC2)CCCC1)C(=O)Oc1ccc2c(c1)CCC2` (stereo partly drawn), “inactive”.
As for `CN1CCN(Cc2cc(-c3ccc4[nH]c(=O)oc4c3)co2)[C@@H](c2ccc(F)cc2)C1`, the concentration at half-maximal activity (AC50) was 9.48 µM (active).
On to `CC(C)(C)c1cc(O)c(C(C)(C)C)cc1O`, for which the compound was called inactive.
For the compound `NC(=O)Cn1c(=O)cc(CCN2CCN(c3nccc4sccc34)CC2)c2ccc(F)cc21`, the AC50 was 13 µM (active).
